RORg inh: qHTS for inhibitors of ROR gamma transcriptional activity; Potency, µM (titrated, usually from 53.6 µM), for the others: at the highest dose activity change, negative = inhibition, most hits filed as inhibitors; AID 2551, 2010; Drosophila S2 Gal4-RORgamma UAS-luciferase reporter, 20 h; 5.4% of 310,000 active; also: nearly all actives have a fitted effect of over 60% in size
Target sequence (P51450 whole entry, looked up, the tested form may be a part): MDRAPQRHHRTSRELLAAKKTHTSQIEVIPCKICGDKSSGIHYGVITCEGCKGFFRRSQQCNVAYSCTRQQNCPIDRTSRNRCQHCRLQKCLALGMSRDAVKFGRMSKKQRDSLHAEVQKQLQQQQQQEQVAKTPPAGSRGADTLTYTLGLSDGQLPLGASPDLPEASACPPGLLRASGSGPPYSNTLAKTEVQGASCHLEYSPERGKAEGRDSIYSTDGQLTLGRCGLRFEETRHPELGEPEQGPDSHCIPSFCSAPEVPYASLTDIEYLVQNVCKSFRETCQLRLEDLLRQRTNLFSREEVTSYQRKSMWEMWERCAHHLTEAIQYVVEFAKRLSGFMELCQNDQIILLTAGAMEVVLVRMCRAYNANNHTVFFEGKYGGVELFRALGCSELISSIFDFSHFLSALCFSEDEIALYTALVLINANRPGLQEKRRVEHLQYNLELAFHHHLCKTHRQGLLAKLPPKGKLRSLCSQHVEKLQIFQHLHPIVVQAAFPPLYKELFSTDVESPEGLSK
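Stable Schneider cell line, Gal4 DNA-binding domain fused to ROR gamma, UAS-luciferase. Cmpd 1 hr RT → CuSO4 700 uM final → 20 hr RT → luciferase reagent 10 min → luminescence.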
Gal4-VP16 FLuc: VP16 counterscreen qHTS for inhibitors of ROR gamma transcriptional activity; Drosophila S2 Gal4-VP16 UAS-luciferase, luminescence, 20 h; Potency, µM (titrated, usually from 53.6 µM), for inactives: at the top dose activity, negative = inhibition, hits mostly inhibitors; 3.5% of 310,000 active;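 also: Gal4-VP16 expression switched on by copper sulfate through the metallothionein promoter; nearly all actives have a fitted effect of over 50% in size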
Luc counter: Counterscreen for Luciferase (Kinase-Glo TM) Inhibition; Luciferin 4-monooxygenase (Photuris pensylvanica), Q27757; Kinase-Glo luciferase, ATP luminescence, 8 min; Potency, µM (highest dose often 38.3 µM), for inactives: top-dose activity change, negative = inhibition, most hits filed as inhibitors; 0.28% of 200,000 active; AID 1379, 2008; also: nearly all actives have a fitted effect of over 60% in size
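Compound is pinned into ATP-containing buffer (10 uM ATP, imidazole pH 7.2, 7 mM MgCl2). Kinase-Glo luciferase reagent is then added. Light output is recorded following an 8-min room-temperature incubation.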
* hit, by the source's call; ? = inconclusive; / = no result shown; [ ] = another dose, or the depositor's remark. The list is not random: actives were taken first. Their share in the collection is about 6.2%. Calls follow the shape of the dose curve; as a rule, active = well fitted curve in the direction sought with a large enough effect; inconclusive = small, poorly fitted or top-dose-only effect, or another doubt; inactive = no such curve, though single readings can be large; an effect the other way counts as inactive or inconclusive. % is scaled to controls: 0 for no effect and ±100 for the full control effect; potency is read from the fitted curve at half-maximal effect.

SMILES	RORg inh	Gal4-VP16 FLuc	Luc counter
Cc1ccccc1N1C(=O)c2cc(N)ccc2N/C1=C\F	15%	-2%	/
O=C(Nc1nnc(-c2ccncc2)o1)c1ccc(Br)s1	0.89µM*	1.1µM*	4%
COc1cccc(/C=C2\SC(=O)NC2=O)c1OCc1ccc(C(=O)O)cc1	16%	-19%[10 µM]	2%
COc1cc(Cl)c(S(=O)(=O)NCc2ccccn2)cc1Cl	11µM*	-10%	-2%
CC(SC1=NCCS1)C(=O)Nc1nnc(-c2ccc(F)cc2)s1 (stereo not given)	7.9µM*	?	2%
CNc1ncnc2sc(-c3ccccc3)cc12	-8%	4%	/
CCOc1ccccc1/C=N/n1c(COc2ccccc2)n[nH]c1=S	4.5µM*	?	/
CC(C)NC(=O)c1onc(CSc2ccccc2)c1C(=O)O	-43%	-15%	1%
COC(=O)c1c(N2C(=O)CC(Sc3ccccc3C(=O)O)C2=O)sc2c1CCCC2 (stereo not given)	-5%	-12%	2%
CCN(c1ccccc1)S(=O)(=O)c1cc(C(=O)Nc2ccc(Br)cc2)ccc1F	17%	13µM*	1%
COc1ccc(Cl)cc1-c1ccc(C(=O)O)o1	26%[96.6 µM]	-3%[96.6 µM]	-2%[39.9 µM]
CCCCn1c(=O)n(CC(=O)Nc2c(CC)cccc2CC)c(=O)c2c1nc(CO)n2CCC	7.1µM*	-2%	/
CCCc1ccc(OCC(=O)Nc2cc(S(=O)(=O)CC)ccc2O)cc1	?	?	-7%
Cc1ccc(S(=O)(=O)N2CCCC(C(=O)NCCc3ccccc3)C2)cc1 (stereo not given)	-17%	21%	/
c1cncc(-c2cc(-n3ccnc3)ncn2)c1	15%	2%	/
CCCc1nn(-c2ccccc2)c2c1C(c1cccs1)C(C#N)=C(N)O2 (stereo not given)	13µM*	1%	6%
O=C(O)CCCCCCCCc1cn(Cc2ccc(C(=O)c3ccccc3)cc2)nn1	-3%	0%	/
CCc1ccc(N(C(C)=O)c2nc(CCl)cs2)cc1	10%	-3%	-1%
CSc1ccccc1OCc1cc(C(=O)N2CCNC(=O)C2)no1	19%	-3%	/
COc1ccc(-c2cc(-c3n[nH]c(=S)n3-c3cccc4ccccc34)[nH]n2)cc1	?	-2%[10 µM]	0%
Cc1ccc2oc(C(=O)N3CCC(O)(c4cccc(C(F)(F)F)c4)CC3)c(C)c2c1	?	-7%	/
N#CCC(=O)Nc1ccc(C(=O)OCC(=O)N(Cc2ccccc2)C2CCS(=O)(=O)C2)cc1 (stereo not given)	6%	2%	2%
Cc1ccc(/C=C2\SC(=S)N(CCCC(=O)Nc3nccs3)C2=O)cc1	20%	-1%	0%
O=C(CNS(=O)(=O)/C=C/c1ccccc1)OC1CCOC1=O (stereo not given)	15%	3%	-2%
O=C(Nc1nnc(C2CC2)s1)C1Cc2ccccc2CN1S(=O)(=O)c1ccccc1F (stereo not given)	8.9µM*	?	-5%
SMILES	RORg inh	Gal4-VP16 FLuc	Luc counter
Cc1[nH]nc(-c2ccc(O)c(C)c2O)c1Oc1ccccc1	?	?	-3%
COc1ccc(NC(=S)NCc2ccccc2)c(OC)c1	16µM*	?	/
COc1ccc(N(CC(=O)Nc2ccc(C)cc2)S(=O)(=O)c2c(C)noc2C)cc1	7%	-5%	/
CC(Oc1ccc(Cl)cc1)C(=O)NNC(=S)NC(=O)c1ccco1 (stereo not given)	13µM*	?	1%
Oc1ccccc1/C=N/Nc1ccnc(SCc2ccccc2)n1	0.35µM*	0.32µM*	-3%
O=c1cc(-c2c(F)c(F)c(F)c(F)c2F)oc2c(F)c(F)c(F)c(F)c12	2.5µM*	3.2µM*	-1%
O=C(O)c1ccccc1C(=O)NC1CCCc2ccccc21 (stereo not given)	-24%	1%	/
O=C(NN1CC(C(=O)OCc2ccc(Br)cc2)CC1=O)c1ccccc1 (stereo not given)	28%	3%	/
CCc1ccc(C2=C/C(=C/c3cccnc3)C(=O)O2)cc1	?	0%	-1%
CCOC(=O)c1ccc(NC(=S)N(CCN2CCCCCC2)Cc2cccs2)cc1	13µM*	?	1%
CCCCCCc1c(C[C@H](N)C(=O)O)o[nH]c1=O	14%	0%	1%
O=c1oc2c(CN3CCCCCC3)c(O)ccc2cc1-c1nc2ccccc2[nH]1	15%	0%	-1%
COc1cc(/C=C/C(=O)c2cccs2)cc(OC)c1OC	7.9µM*	?	-4%
CCn1cc(C(=O)O)c(=O)c2cc(F)c(N3CCN(C(=S)NC(=O)c4ccc(OC)cc4)CC3)cc21	?	-7%	/
CC(=O)c1ccc(NS(=O)(=O)c2ccc3c(c2)N(C)CCO3)cc1	44%	-13%	/

Compound activity deposited in PubChem BioAssay by National Center for Advancing Translational Sciences (NCATS).
